FLuc modulator = counter-screen for miR-21 project: firefly luciferase inhibitors or activators. purified FLuc, Km substrates, luminescence inhibition. Potency, µM (series often up to 57.5 µM), hits mostly inhibitors. P08659. AID 588342. 360,000 compounds, 6.9% hits; note: nearly all actives have a fitted effect of over 55% in size
Target sequence (P08659 whole entry, looked up): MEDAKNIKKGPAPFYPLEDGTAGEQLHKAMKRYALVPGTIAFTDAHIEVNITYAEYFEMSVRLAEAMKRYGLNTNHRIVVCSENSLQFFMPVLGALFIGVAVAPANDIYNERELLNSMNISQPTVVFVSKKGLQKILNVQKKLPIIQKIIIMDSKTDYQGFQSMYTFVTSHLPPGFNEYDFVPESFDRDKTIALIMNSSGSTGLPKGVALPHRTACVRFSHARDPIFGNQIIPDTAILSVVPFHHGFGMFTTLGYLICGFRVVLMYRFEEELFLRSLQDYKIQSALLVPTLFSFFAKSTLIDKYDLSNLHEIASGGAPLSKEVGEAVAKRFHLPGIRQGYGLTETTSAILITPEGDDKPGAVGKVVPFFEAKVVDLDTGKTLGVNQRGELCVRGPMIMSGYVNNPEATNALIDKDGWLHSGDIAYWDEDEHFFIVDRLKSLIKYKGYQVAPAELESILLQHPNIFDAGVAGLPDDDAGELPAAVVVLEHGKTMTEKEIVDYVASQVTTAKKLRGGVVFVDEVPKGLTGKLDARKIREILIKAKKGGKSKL
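Purified P. pyralis luciferase (10nM final) with 10uM D-luciferin and 10uM ATP (Km levels) in 50mM Tris acetate pH 7.5, 10mM Mg acetate, 0.01% Tween-20, 0.05% BSA; qHTS 6-point titration, ~60 µM downward; luminescence read.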
ELG1 repair inh = ELG1-dependent DNA repair inhibition. Potency, µM (doses to about 46.1 µM), usual class: inhibitors. 330,000 compounds, 2.3% hits. HEK293T ELG1-luciferase reporter, luminescence, 16 h; DNA damage induced by 5-fluorouridine. AID 504467; note: nearly all actives have a fitted effect of over 55% in size
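Luminescence from the luciferase reporter, measured 30 min after ONE-Glo reagent at room temperature, was the read-out. Beforehand, 2,000 cells per well were exposed for 16 hr at 37 °C to 5-fluorouridine together with compound or vehicle.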
NPC1 prom act = activates the NPC1 promoter | Huh7 NPC1 promoter luciferase reporter, 24 h | Potency, µM (highest dose often 9.22 µM), usual class: activators | 320,000 compounds, 2.4% hits; note: nearly all actives have a fitted effect of over 60% in size
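Compounds in DMSO were transferred onto Huh7 NPC1-luciferase reporter cells pre-incubated 2 h; after 24 h at 37 °C, Amplite reagent was dispensed and luminescence recorded 10 min later.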
SMN2 splice enh = SMN2 splice variant enhancement; AID 1458; 210,000 compounds, 2.8% hits; HEK293 SMN2-luciferase splicing reporter, luminescence, 30-36 h; Potency, µM (highest dose often 46.1 µM), most hits filed as activators; note: nearly all actives have a fitted effect of over 55% in size
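qHTS luciferase splicing reporter: luminescence rises when SMN2 exon 7 is included in transfected HEK293 cells. Compound exposure lasted 30-36 h at 37C, with 4.5 mM final sodium butyrate as control, followed by a ONE-Glo read.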
ELG1 genotox = genotoxicity induction in ELG1-luciferase HEK293T cells; HEK293T ELG1-luciferase reporter, luminescence, 16 h; Potency, µM (top dose mostly 46 µM), actives largely listed as activators; 330,000 compounds, 1.3% hits; note: nearly all actives have a fitted effect of over 60% in size
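Genotoxicity was scored as increased ELG1-luciferase reporter signal, measured by ONE-Glo luminescence (30 min, room temperature). Compound or vehicle exposure of the HEK293T reporter cells lasted 16 hr at 37°C.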
Rab9 promoter act = activators of Rab9 promoter; Huh7 Rab9 promoter-luciferase reporter, luminescence, 24 h; Potency, µM (doses to about 9.22 µM), most hits filed as activators; 320,000 compounds, 2.8% hits; note: nearly all actives have a fitted effect of over 60% in size
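Rab9 promoter-driven luciferase in stably transfected Huh7 cells; 1500 cells/well rested 2 h, exposed to compound in DMSO for 24 h at 37 °C, 5% CO2. Luminescence read 10 min after adding luciferase reagent at ambient temperature.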
Hits are given with their value; i = inactive; ? = inconclusive; nt = not tested or not shown; [ ] = another dose, or the depositor's remark. Sampled rows, rich in hits. Any-hit rate of the full collection: about 9.2%. Calls come from the whole dose curve; as a rule, active = well fitted curve in the direction sought with a large enough effect; inconclusive = small, poorly fitted or top-dose-only effect, or another doubt; inactive = no such curve, though single readings can be large; an effect the other way counts as inactive or inconclusive.

SMILES	FLuc modulator	ELG1 repair inh	NPC1 prom act	SMN2 splice enh	ELG1 genotox	Rab9 promoter act
O=C(Nc1ccc2ccccc2n1)C1CCCCC1	6.01µM	?	1.12µM	nt	?	0.794µM
COc1ccc(NC(=S)NCc2cccnc2)cc1	i	i	i	nt	i	i
Cc1cccc(C(=O)NNC(=O)CCCCC(=O)NNC(=O)c2cccc(C)c2)c1	i	?	i	nt	i	i
O=C(Nc1cccc([N+](=O)[O-])c1)c1cc2ccccc2cc1O	0.95µM	?	i	nt	i	i
O=C(O)c1ccccc1C(=O)c1ccc(-c2ccccc2)cc1	21.3µM	?	i	nt	i	i[1.84 µM]
COC(=O)c1c(N2C(=O)[C@H]3[C@@H](C2=O)[C@]2(C(=O)Nc4c(C)cc(C)cc42)N2CCC[C@@H]32)sc(C)c1C	i	i	i	i	i	i
CC(C)c1cc(C(=O)Nc2cccnc2)no1	i[2.3 µM]	?	4µM	35µM	?	2.8µM
c1ccc2c(-c3csc(-c4ccncc4)n3)c[nH]c2c1	7.6µM	?	i	13µM	?	?
Cc1ccc(-c2cc(C(=O)O)c3sc(N4CCCCC4)nc3n2)cc1	24µM	?	i	i	i	i
N/C(=N\OC(=O)c1ccc(Cl)cc1)c1nonc1N	1.7µM	i	i	i	i	i
Nc1[nH]n2c(=O)cc(-c3ccccc3)nc2c1N=Nc1ccc2c(c1)OCO2	5.4µM	i	i	nt	i	i
COc1ccc(Nc2nc(N)nc(CSc3nccn3C)n2)cc1	21.3µM	?	1.41µM	nt	?	1.78µM
CCCN(Cc1cccs1)C(=O)Nc1ccc(F)c(Cl)c1	i	nt	nt	nt	nt	nt
CC(=O)Nc1ccc(S(=O)(=O)NCC(=O)OCC(=O)NNC(=O)c2ccccc2)cc1	i	i	i	nt	i	i
COc1ccccc1-c1nc(-c2cccc(C)c2)no1	1.2µM	?	0.32µM	4.5µM	1.2µM	0.11µM
O=C(CN1c2ccccc2Sc2ccccc21)N/N=C/c1ccc(Cl)cc1Cl	i	i	i	nt	i	i
O=C1NC[C@H](c2ccccc2)OC(=O)[C@H](Cc2ccc(F)cc2)CC/C=C/C[C@@H]1CC(=O)N(CCO)Cc1ccccc1	nt	11.6µM	nt	nt	i	nt
Cc1ccc(CCNC(=O)c2ccc(Nc3nc4ccccc4n4nnnc34)cc2)cc1	i	nt	nt	i	nt	nt
Cc1cc(C)c(C)c(S(=O)(=O)NCc2ccncc2)c1C	i	2.9µM	i	nt	i	i
COc1ccccc1C(=O)N=C1SC2CS(=O)(=O)CC2N1c1ccccc1 (centres undefined)	i	?	i	nt	i	i
c1ccc2c(c1)[nH]c1ccccc12	nt	nt	nt	i	nt	nt
COCC(C)n1c(C)cc(C(=O)CSc2ncccn2)c1C (centres undefined)	15µM	?	3.2µM	11µM	?	4µM
COc1ccc(S(=O)(=O)NCC(c2ccco2)S(=O)(=O)c2cccs2)cc1F (centres undefined)	i	nt	nt	nt	nt	nt
O=C(O)c1nc(-c2ccccc2)n(-c2ccccc2)n1	i	?	i	?	i	i
CCC(=O)c1ccc2ncccc2c1	?	i	i	i	i	i
SMILES	FLuc modulator	ELG1 repair inh	NPC1 prom act	SMN2 splice enh	ELG1 genotox	Rab9 promoter act
COc1ccc(NC(=O)COC(=O)c2ccc3c(c2)OCO3)c(OC)c1	nt	i	nt	nt	i	nt
c1ccc(CN=C2NN=C(c3ccccc3)CS2)cc1	19µM	?	?	?	i	4.5µM
O=C(Nc1nc(=O)n(C(=O)C2CC2)s1)c1ccccc1	?	i	i	i	i	i
Cc1ccc(C(=O)Nc2nc(COc3ccccc3)cs2)s1	16.9µM	nt	nt	i	nt	nt
CC(=O)Nc1ccc(NC(=O)c2cc(C)nn2-c2ccccc2)cc1	i	i	i	i	i	i
Cn1c(N)c(C(=O)COC(=O)c2cc(-c3ccccc3)nc3ccccc23)c(=O)n(C)c1=O	nt	nt	nt	i	nt	nt
O=C(NCCCN1CCN(c2ccccc2F)CC1)c1cc2c(s1)-c1ccccc1OC2	i	nt	nt	i	nt	nt
CC(C(=O)NCc1cccc(Br)c1)n1ncn2cccc2c1=O (centres undefined)	13µM	nt	nt	nt	nt	nt
C(=C\c1ccc2ccccc2n1)/c1ccccc1	0.0757µM	?	2.82µM	nt	?	0.501µM
CC(C)(C)c1ccc(/C=C/C(=O)N2CCCCC2)cc1	6.75µM	?	3.98µM	12.6µM	?	1.58µM
CCn1c(=O)c(CCC(=O)NCCN2CCOCC2)c(C)c2c(C)nn(-c3ccccc3)c21	i	i	i	nt	i	i
Cc1ccc(-c2c(C(=O)N3CCN(c4cccc(C)c4)C(C)C3)oc(=O)c3ccccc23)cc1 (centres undefined)	i	nt	nt	i	nt	nt
COc1cc2c(cc1OC)C(C)N(C(C)=O)CC2 (centres undefined)	i	?	i	0.63µM	?	i
COc1ccc(C(=O)Nc2nc(CC(=O)NCCc3ccccc3OC)cs2)cc1	2.7µM	?	i	nt	i	i
CC(=O)c1ccc(NC(=O)c2ccc(-n3cnnc3)cc2)cc1	i	nt	nt	nt	nt	nt
Cc1csc2nc(CSc3ccc(Cl)cc3)cn12	5.4µM	?	2.5µM	5µM	?	2.5µM
COc1cc(/C=C/c2ccc3cccc([N+](=O)[O-])c3n2)ccc1OCC(=O)O	1.9µM	i	i	i	i	i
COc1c(S(=O)(=O)NCCCN2CCOCC2)ccc(Cl)c1Cl	i	i	i	nt	i	i
CCCNC(=O)c1cccc(Br)c1	i	i	i	i	i	i
Oc1ccccc1/C=N/Nc1nc2ccccc2o1	1.9µM	?	i	nt	9.2µM	i
O=C(O)c1cc(N/N=C/c2ccc3c(c2)OCCO3)ccc1Cl	1.07µM	?	?	0.316µM	0.291µM	?
COc1ccccc1C(=O)Nc1onc2c1CCCC2	2.7µM	nt	nt	3.5µM	nt	nt
COc1ccccc1NC(=S)N1CCC(NC(=O)c2ccco2)CC1	i	i	i	i	i	i
COc1ccc(-n2ncc3c(SCC(=O)N4CCN(c5ccccc5OC)CC4)ncnc32)cc1	?	16µM	i	i	i	i
CCCN1C(=O)/C(=C/c2c(N3CCNC(=O)C3CC(=O)OCC)nc3c(C)cccn3c2=O)SC1=S (centres undefined)	i	5.8µM	i	nt	i	i
SMILES	FLuc modulator	ELG1 repair inh	NPC1 prom act	SMN2 splice enh	ELG1 genotox	Rab9 promoter act
CC(=O)Nc1ccc(NC(=O)CSc2ccc(C)cc2)cc1	i	i	i	i	i	i
O=S(=O)(c1cc(F)ccc1F)N1CCC2(CC1)OCCO2	12µM	?	3.5µM	nt	9.2µM	4µM
Cc1nc2oc3ccc(F)cc3c(=O)c2cc1C(=O)O	?	?	i	nt	i	i
Cc1ccc(NC(=O)C(C)Sc2nnc(C)n2C)cc1 (centres undefined)	?	i	i	nt	i	i
OCCN(/C=N/c1nc(-c2ccc(Br)cc2)cs1)CCO	19µM	?	?	i	21µM	?
c1ccc(Nc2nnc(-c3cccnc3)s2)cc1	1.69µM	?	1µM	nt	?	0.398µM
CCc1cc(C(=O)N2CCN(S(=O)(=O)c3ccc(Cl)cc3)CC2)sc1C	i	i	i	nt	i	i
O=C(CSc1nccn1Cc1ccc(F)cc1)Nc1ccc(F)cc1F	i	23µM	i	nt	i	i

Assay outcomes from PubChem.
